Results from PubChem BioAssay (NCI).
Values joined by “and” are separate entries in the source; they are usually repeats but may differ in a detail not shown here. Identical values can stand only once. About 83,000 compounds went through this panel and 20% of them were active in at least one assay; those are over-represented in the sample as a whole.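 The test compound was applied at a single concentration to cells in 96-well plates for 48 hours, and percent growth was recorded.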 Active and inactive are the calls of the source. The calls were made as follows: active = growth percent below 10; inactive = the rest.

Key:
Test in all cases: NCI-60 one-dose screen, 48 h (100 = growth as untreated, 0 = no growth, -100 = all killed)
Settings in all cases: 10 µM unless noted
[1] = test system: HCT-15 colon
[2] = test system: HT29 colon
[3] = test system: SNB-75 CNS
[4] = test system: SNB-19 CNS
[5] = test system: U251 CNS
[6] = test system: PC-3 prostate
[7] = test system: SK-MEL-5 melanoma
[8] = test system: UACC-62 melanoma
[9] = test system: LOX IMVI melanoma
[10] = test system: SK-MEL-28 melanoma

Structure (SMILES)	growth [1]	growth [2]	growth [3]	growth [4]	growth [5]	growth [6]	growth [7]	growth [8]	growth [9]	growth [10]
N/C(=N\N=C\c1ccc2c(c1)OCO2)N/N=C\c1ccc2c(c1)OCO2	103% (inactive) and 93.7% (inactive)	88.4% (inactive) and 13% (inactive)	113% (inactive) and 135% (inactive)	108% (inactive) and 92.1% (inactive)	99.4% (inactive) and 84.6% (inactive)	103% (inactive) and 89.6% (inactive)	112% (inactive)	–	–	–
O=C(N/N=C/c1cccc2ccccc12)C1CC1	107% (inactive) and 113% (inactive)	102% (inactive) and 110% (inactive)	90.9% (inactive) and 85% (inactive)	98.8% (inactive) and 95.1% (inactive)	99.7% (inactive) and 100% (inactive)	100% (inactive) and 102% (inactive)	105% (inactive) and 96.6% (inactive)	92.3% (inactive) and 99.8% (inactive)	91.8% (inactive)	–
O=C(/C=C/c1ccccn1)c1ccccc1O	39.4% (inactive) and 62% (inactive)	37.7% (inactive) and 29% (inactive)	75% (inactive)	77.3% (inactive) and 81.6% (inactive)	38.3% (inactive) and 68.4% (inactive)	82.8% (inactive)	75.2% (inactive) and 88.1% (inactive)	77.5% (inactive) and 81.6% (inactive)	20.4% (inactive) and 21.7% (inactive)	–
Cc1cc(O)c2c(c1)C(=O)c1cc(O)cc(O)c1C2=O	98.9% (inactive) and 92.2% (inactive)	105% (inactive) and 99.6% (inactive)	88% (inactive) and 86.7% (inactive)	82.5% (inactive) and 94.2% (inactive)	92.1% (inactive) and 88.1% (inactive)	67% (inactive) and 77.9% (inactive)	48.9% (inactive) and 59.9% (inactive)	60.7% (inactive) and 83.6% (inactive)	84.6% (inactive) and 86.5% (inactive)	87.7% (inactive)
CCCCOc1cc(C(=O)NCCN(CC)CC)c2ccccc2n1	96.5% (inactive) and 100% (inactive)	57.7% (inactive) and 92.4% (inactive)	75.2% (inactive) and 88.9% (inactive)	90.1% (inactive) and 91.9% (inactive)	83.4% (inactive) and 92.2% (inactive)	73.9% (inactive) and 96% (inactive)	86.4% (inactive) and 94.5% (inactive)	95.6% (inactive) and 90.1% (inactive)	88.4% (inactive) and 110% (inactive)	–
CCN(CC)CCCC(C)Nc1ccnc2cc(Oc3ccccc3)ccc12 (centres undefined)	52.7% (inactive) and 54.5% (inactive)	30.1% (inactive)	62.9% (inactive) and 99.8% (inactive)	83.5% (inactive) and 94.5% (inactive)	56.5% (inactive) and 60.4% (inactive)	61.9% (inactive) and 67.7% (inactive)	-87.1% (active) and 79.6% (inactive)	60.9% (inactive) and 92.8% (inactive)	22.2% (inactive) and 39.3% (inactive)	1.01% (active) and 85.5% (inactive)
CC1=NN(c2ccccc2)C(=O)C1C(=O)c1ccccc1 (centres undefined)	108% (inactive)	107% (inactive)	103% (inactive)	95.1% (inactive)	94.4% (inactive)	87.9% (inactive)	99.1% (inactive)	99.2% (inactive)	96.9% (inactive)	101% (inactive)
CN(C)c1ccc2nc3ccc(N)cc3[n+](-c3ccccc3)c2c1	90.7% (inactive) and 18.7% (inactive)	32.5% (inactive) and 24.4% (inactive)	18.6% (inactive) and 52.4% (inactive)	12.3% (inactive) and 21.1% (inactive)	16% (inactive) and 3.13% (active)	22.2% (inactive) and 7.58% (active)	-5.68% (active) and -77.7% (active)	17% (inactive) and 13.4% (inactive)	28% (inactive) and 6.03% (active)	37.6% (inactive) and 30.9% (inactive)
